High-throughput results as filed in PubChem.
Hits are enriched below; roughly 3.5% of the tested compounds scored in any of these assays.
GPR151 ag – activators of human GPR151; Q8TDV0; PathHunter beta-arrestin GPR151 cells, luminescence; 1% of 650,000 active; activation, % at 11.2 µM; in the data active means activation above about 4.9%;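 further: 0% = median of compound wells and 100% = cells with positive control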
Target sequence (Q8TDV0 whole entry, looked up): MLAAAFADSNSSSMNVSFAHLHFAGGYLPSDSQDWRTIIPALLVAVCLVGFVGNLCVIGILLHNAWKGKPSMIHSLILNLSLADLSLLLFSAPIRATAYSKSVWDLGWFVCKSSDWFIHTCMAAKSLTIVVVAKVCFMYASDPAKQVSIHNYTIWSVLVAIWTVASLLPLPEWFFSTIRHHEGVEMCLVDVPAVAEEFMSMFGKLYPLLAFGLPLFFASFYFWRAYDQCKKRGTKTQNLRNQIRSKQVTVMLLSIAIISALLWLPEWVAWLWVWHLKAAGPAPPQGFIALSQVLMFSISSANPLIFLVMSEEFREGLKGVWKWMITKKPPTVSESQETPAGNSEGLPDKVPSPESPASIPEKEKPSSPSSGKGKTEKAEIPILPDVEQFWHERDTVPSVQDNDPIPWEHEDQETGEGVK
FBW7 act – activators of human E3 ligase FBW7; 0.13% of 650,000 active; AlphaScreen FBW7–phospho-cyclin E peptide binding, activator screen; normalized activity (activation), % at 26.1 µM; in the data active means normalized activity above about 1.9%;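 further: purified mutant Fbw7 with reduced substrate affinity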
TEAD-YAP inh – TEAD-YAP interaction inhibition; HEK-TIYL cells, TEAD-Gal4/YAP UAS-luciferase luminescence; inhibition, % at 9.12 µM; 1.4% of 640,000 active; AID 1259422; in the data active means inhibition above about 32%;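 further: 0% = median of test compound wells and 100% = reference inhibitor wells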
MITF inh – blocks human microphthalmia-associated transcription factor. 0.91% of 650,000 active. O75030. AlphaScreen MITF homodimerization, bead proximity signal. inhibition, % at 2.6 µM; in the data active means inhibition above about 50%;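 further: 0% = vehicle wells with protein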
GPR151 confirm – confirmation of human GPR151 activators | shares compounds with GPR151 ag | activation, % at 11.2 µM | GPR151 PathHunter beta-arrestin cells, luminescence, 90 min; % of EA-reagent control over plate median | 6,700 tested, under 10 active;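 active means mean percent activation across replicates above the confirmation screen cutoff of 4.91%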
GPR119 ag – GPR119 activation, counter-screen for GPR151 activators; AID 1508611; shares compounds with GPR151 ag; 0.3% of 6,700 active; activation, % at 11.2 µM; GPR119 PathHunter beta-arrestin cells, luminescence, 90 min; 0 = compound-well median, 100 = enzyme-acceptor control;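 active means mean percent activation in the counterscreen above 29.09%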;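 further: counterscreen on off-target GPR119 to flag nonselective hits from the GPR151 activator screen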
* hit, by the source's call; . = not tested or not shown; ! = not confirmed by another sample.

SMILES	GPR151 ag	FBW7 act	TEAD-YAP inh	MITF inh	GPR151 confirm	GPR119 ag
Cc1[nH]c2ccc(-c3nnc(SCC(=O)Nc4cccc([N+](=O)[O-])c4)n3Cc3ccccc3)cc2c1C	0	0	1	-6	.	.
O=C1[C@@H]2CSCN2C(=O)[C@H]2CN(Cc3cnn(-c4ccccc4F)c3)CCN12	2	0	0	11	.	.
CCOc1cccc(-c2cc(C(=O)Nc3sc4c(c3C(=O)OC)CCCCC4)c3ccccc3n2)c1	-1	0	-2	1	.	.
CC(C)(C)NC(=O)C(c1ccncc1)N(C(=O)c1csnn1)c1ccccc1F (centres undefined)	1	0	-2	4	.	.
COC(C(=O)N1CCC(C(=O)c2nc3ccccc3s2)CC1)c1ccccc1 (centres undefined)	0	0	8	-8	.	.
Cn1c(/C=C/c2ccccc2)c([N+](=O)[O-])c(=O)n(C)c1=O	0	0	25	-6	.	.
O=C(NCCN1CCOCC1)C(=O)NCc1ccc(Cl)cc1	1	0	3	9	.	.
O=C(CCC1=NS(=O)(=O)c2ccccc2N1)NCc1cccnc1	-1	0	2	24	.	.
Cc1c(C(=O)Nc2ccccc2)sc(NC(=O)Cn2c(=O)oc3ccccc32)c1C#N	0	0	-4	14	.	.
Cc1[nH]c2ccccc2c1C(=O)CSc1nc(N)cc(=O)[nH]1	5.8*	0	10	6	0	7
CC(=O)Nc1ccc(S(=O)(=O)Nc2ccc(-c3cn4cccnc4n3)cc2)cc1	0	0	0	14	.	.
CCCn1ncc(CN2CCC(CO)(Cc3ccccc3)CC2)c1C	-1	0	3	7	.	.
COc1ccc(C(=O)NN2C(=O)c3ccccc3C2=O)cc1I	5.1*	0	9	7	0	8
COc1cccc(S(=O)(=O)N2CCC(c3nc(-c4cccnc4)no3)CC2)c1	7.4*	1	2	29	-1	-11
CCCCC1=NN(C(=O)C(=O)NCCc2ccccc2)C(O)(C(F)(F)F)C1 (centres undefined)	0	0	1	2	.	.
C/C=C/C(=O)OCC(=O)Nc1ccc([N+](=O)[O-])cc1C(F)(F)F	-1	0	-10	10	.	.
Cc1ccc(-c2cnc3ccc(NCc4ccco4)nn23)cc1C	-1	0	-7	22	.	.
Cc1ccc(NC(=O)COc2ccc(N3CC(C(N)=O)CC3=O)cc2)cc1 (centres undefined)	6.4*	0	7	7	1	7
Cc1ccc(C2=C/C(=C/c3ccccn3)C(=O)O2)c(C)c1	5.3*	0	-44	1	2	-9
Cc1ccc(C2Nn3c(C)nnc3SC2C(=O)N2CCCCCC2)cc1 (centres undefined)	6.4*	1	-8	10	0	7
CCOc1ccccc1C(=O)Nc1ccc(S(=O)(=O)NC(C)CC)cc1 (centres undefined)	13*	0	6	6	0	1
Cc1cc(-n2c(SCc3ccccc3)nc3ccsc3c2=O)ccc1Cl	5.6*	0	-7	1	1	8
Cc1ccc(NC(=O)c2cc(S(=O)(=O)N3CCCCCC3)ccc2F)cc1Cl	6.2*	0	-12	-7	1	-10
Cc1ccc(C(=O)NC(C(=O)O)C(C)C)cc1 (centres undefined)	7.8*	0	9	9	0	-3
CCCCC1=CC2=C(c3ccco3)C(=O)C(C)(OC(=O)c3ccc(Cl)nc3)C(=O)C2=CO1 (centres undefined)	6.5*	0	.	-7	0	-16
SMILES	GPR151 ag	FBW7 act	TEAD-YAP inh	MITF inh	GPR151 confirm	GPR119 ag
CCCNC(=O)c1ccc2nc(-c3ccc(OC)cc3)sc2c1	11*	0	-19	5	-1	-5
CC1C(=O)N(Cc2ccc(Cl)cc2Cl)C(=O)CS1=O (centres undefined)	6.6*	0	2	-3	0	-2
Cc1ccc(C(C)CCN2CCC3(CCC(CNC(=O)c4ccccc4)O3)CC2)o1 (centres undefined)	1	0	2	15	.	.
CCN(CC)C(=O)C1CCCN(c2nc(NC3CC3)c3ncn(-c4ccsc4)c3n2)C1 (centres undefined)	-1	0	9	10	.	.
CC(C)OC(=O)Cn1nnc2c(cnn2-c2ccccc2)c1=O	-1	0	-49	2	.	.
O=C(NCCSC1CCCCC1)Nc1ccccc1	5.1*	0	1	-10	-1	-18
O=C(Nc1ccc(N2CCOCC2)cc1)C1CC(=O)N(Cc2ccccc2)C1 (centres undefined)	7.6*	0	9	1	0	-1
CCC(=O)NC(c1nnc2n1CCN(Cc1ccc(C)c(C)c1)CC2)C(C)C (centres undefined)	9.8*	0	13	-6	1	5
O=C(NCC1CCCO1)C1CCN(C(=O)N2CCOc3ccccc32)CC1 (centres undefined)	9.7*	0	3	8	0	-10
CC(C)CC(NCCC(O)c1ccccc1)C(=O)O (centres undefined)	8.3*	0	7	8	-1	6
CCc1cc(C(=O)Cc2ccc3c(c2)OCCCO3)c(O)cc1OC	5.2*	0	-3	-6	-2	-15
COc1ccc(-c2oc3c(CC=C(C)C)c(O[C@@H]4O[C@H](CO)[C@@H](O)[C@H](O)[C@H]4O)cc(O)c3c(=O)c2O[C@@H]2O[C@@H](C)[C@H](O)[C@@H](O)[C@H]2O)cc1	6.8*!	0	0	-4	0	-8
COP(=O)(OC)c1nc(-c2cccc([N+](=O)[O-])c2)oc1N1CCOCC1	0	0	-12	-7	.	.
O=C(O)c1cc2c3c(c1)C1C=CCC1C(c1ccccc1)N3CC1CC=CC21 (centres undefined)	1	0	13	56*	.	.
CCOc1ccc(Cl)cc1S(=O)(=O)N1CCN(c2ccc(F)cc2)CC1	5.0*	0	12	2	0	-3
C(=N\n1cnnc1)/c1ccc(OCc2cccc3ccccc23)cc1	-1	0	-53	-8	.	.
CCNC(=S)NCCc1ccc(Cl)cc1	5.5*	0	-22	11	0	3
COC(=O)c1ccc(/C=N/NC(=O)c2cc(-c3cccs3)[nH]n2)cc1	7.4*	0	11	-1	0	8
Cc1ccc(-c2cc(C(F)(F)F)n3nc(C(=O)NN4CCOCC4)cc3n2)cc1C	5.3*	0	3	13	0	9
O=C(CCc1cccs1)NCC1CCC2(CCN(C(=O)c3ccc(F)cc3)CC2)O1 (centres undefined)	0	-1	-2	-1	.	.
CCOc1ccc2nc(NC(=O)c3cccs3)sc2c1	-9	0	31	-12	.	.
COc1ccc(/C=N/NC(=O)c2ccc(=O)n(C)c2)cc1OC	10*	0	-13	-8	-1	-3
COc1ccc(N2CCN(C(CNC(=O)C(C)C)c3cccnc3)CC2)cc1 (centres undefined)	1	0	1	5	.	.
CCN(CC)c1ccc(/C=N/n2cnnc2)c(O)c1	10*	0	2	-3	1	0
